# Active and inactive are the calls of the source.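 How the source made its calls: active means every separate test run called active, meaning the signal drops and a potency is fitted within twice the top valid dose; inconclusive means runs disagree, poor fit, or flat partial inhibition; inactive means all runs inactive, flat, opposite direction or too weak.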
# Target: Mitogen-activated protein kinase 3 (Homo sapiens) (UniProt P27361)
# Assay: ERK1 kinase inhibitors, dose response, selectivity assay for Dyrk1A inhibitor NFAT project, biochemical, ADP-Glo luminescence, cherry pick, set 2 (AID 602295)
# Chain of Mitogen-activated protein kinase 3 (Homo sapiens) (P27361 whole entry, looked up): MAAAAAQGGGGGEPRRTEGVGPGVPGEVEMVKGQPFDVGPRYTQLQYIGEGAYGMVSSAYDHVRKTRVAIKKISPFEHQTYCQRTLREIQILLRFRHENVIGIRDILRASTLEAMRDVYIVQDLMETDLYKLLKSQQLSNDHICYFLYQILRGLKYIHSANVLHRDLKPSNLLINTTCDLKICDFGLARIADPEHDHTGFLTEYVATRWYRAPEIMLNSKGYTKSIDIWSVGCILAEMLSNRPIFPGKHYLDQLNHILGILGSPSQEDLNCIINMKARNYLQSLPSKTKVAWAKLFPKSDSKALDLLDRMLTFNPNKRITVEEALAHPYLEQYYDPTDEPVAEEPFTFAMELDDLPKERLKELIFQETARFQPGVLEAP
smiles,measurement,value
COc1ccc2c(c1)[nH]c1c(C)nccc12,outcome,inactive

# Reference: PubChem BioAssay AID602295 (Broad Institute, 2012)
